Source: PubChem BioAssay (Tox21)
Records with an inconclusive call do not appear. A number with no mark means an inactive call. Unless noted, calls come from the whole dose curve.

Biological target: Thyrotropin receptor (Homo sapiens) (UniProt P16473)
Assay: qHTS assay to identify small molecule agonists of the thyroid stimulating hormone receptor (TSHR) signaling pathway (AID 1224843); note: nearly all actives have a fitted effect of over 45% in size
Conditions: TSHR-HEK293 cells, cAMP HTRF, agonist mode, 30 min; series mostly up to 92.4 µM; activation: at the top concentration
Summary of the method: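 A cell-based cAMP HTRF format was run in TSHR-transfected HEK293 cells, 800 per well. Treatment: 30 min, room temperature. Detection: 1 h with labelled cAMP and anti-cAMP cryptate. Concentration-response over 15 points, three replicates.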
% is set by controls: 0 for no effect and ±100 for the full control effect.

Chain of Thyrotropin receptor (Homo sapiens) (P16473 whole entry, looked up): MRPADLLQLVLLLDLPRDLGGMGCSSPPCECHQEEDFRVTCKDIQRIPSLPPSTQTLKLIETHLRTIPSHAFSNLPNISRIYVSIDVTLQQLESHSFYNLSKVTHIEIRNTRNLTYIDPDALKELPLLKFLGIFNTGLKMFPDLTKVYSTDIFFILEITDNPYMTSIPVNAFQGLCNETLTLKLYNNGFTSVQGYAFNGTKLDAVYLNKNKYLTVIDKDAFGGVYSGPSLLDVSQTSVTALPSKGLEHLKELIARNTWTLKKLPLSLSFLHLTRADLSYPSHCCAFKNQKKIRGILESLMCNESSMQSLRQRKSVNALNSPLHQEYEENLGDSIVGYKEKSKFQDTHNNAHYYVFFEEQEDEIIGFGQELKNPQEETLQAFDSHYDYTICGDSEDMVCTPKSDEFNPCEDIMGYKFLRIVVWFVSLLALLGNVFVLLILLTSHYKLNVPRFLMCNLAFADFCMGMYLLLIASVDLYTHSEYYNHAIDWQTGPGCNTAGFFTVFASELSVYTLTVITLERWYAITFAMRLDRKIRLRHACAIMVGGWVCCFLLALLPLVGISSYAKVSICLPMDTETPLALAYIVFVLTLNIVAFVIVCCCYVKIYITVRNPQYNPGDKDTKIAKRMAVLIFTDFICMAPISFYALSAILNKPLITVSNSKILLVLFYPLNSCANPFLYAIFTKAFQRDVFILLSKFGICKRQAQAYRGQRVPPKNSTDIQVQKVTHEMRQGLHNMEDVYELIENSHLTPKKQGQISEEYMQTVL

Structure (SMILES)	activation
COc1ccc(NS(=O)(=O)c2ccc(N)cc2)nn1	2.26% [at 42.5 µM]
CC(C)C(=O)c1ccccc1	-5.51%
CCCCCCCCCCC	4.38%
CN(C)CCOCCN(C)CCO	3.63%
CC(C)(CO)[C@@H](O)C(=O)NCCCO	-4.23% [at 42.5 µM]
C=CCOCC(CO)(COCC=C)COCC=C	-4.72% [at 42.5 µM]
Cc1ncc([N+](=O)[O-])n1CC(O)CCl (centres undefined)	-8.79% [at 42.5 µM]
CCN(CCO)c1cccc(C)c1	-19.4%
CN=C(NC#N)NCCSCc1csc(N=C(N)N)n1	-1.04% [at 42.5 µM]
CC1CCC(C(C)(C)S)C(=O)C1 (centres undefined)	-1.87%
O=CN1CCOCC1	0.0472%
CCCCCCCCCCCCCCCCCCN(C)C	-4.05% [at 42.5 µM]
O=C(O)CCNC(=O)c1ccccc1	-6.18% [at 42.5 µM]
COc1ccc(OC)c(NC(=O)CC(C)=O)c1	-10%
CCN(CCC#N)c1ccccc1	1.94%
O=C(CN1CCN(Cc2ccc3c(c2)OCO3)CC1)N1c2ccccc2Sc2ccccc21	11.4% [at 42.5 µM]
O=c1[nH]c(=O)c2ccccc2o1	8.76% [at 42.5 µM]
CCC1COC(=O)O1 (centres undefined)	-0.361%
Cc1cccc(NC(=S)N(C)C)c1	-2.67%
O=C(COCCOCCOCC(=O)Nc1c(I)cc(I)c(C(=O)O)c1I)Nc1c(I)cc(I)c(C(=O)O)c1I	9.69% [at 42.5 µM]
NC(=O)NC(=O)Cc1ccccc1	1.38% [at 42.5 µM]
CC(=O)/C=C/c1ccco1	7.67%
CCCCCCCCC(=O)OCC	-1.53%
CCCCCCCCCCCCCCCCI	-19.7% [at 19 µM]

Tested on: not listed separately
Assay: qHTS assay to identify small molecule agonists of the hypoxia (HIF-1) signaling pathway - cell viability counter screen (AID 1224844); note: nearly all actives have a fitted effect of over 50% in size
Conditions: HRE-bla ME-180 viability, CellTiter-Glo luminescence, 17 h; series mostly up to 76.8 µM; activity change, negative = cytotoxicity: at the top concentration
Summary of the method: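 In this counter screen, HRE-bla ME-180 cell viability after 17 hrs of compound exposure at 37C was read by CellTiter-Glo luminescence, multiplexed with the beta-lactamase reporter measurement.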

Structure (SMILES)	activity change, negative = cytotoxicity
CC(CC(=O)O)CC(C)(C)C (centres undefined)	-8.29%
Nc1ccc(/C=C/c2ccc(N)cc2S(=O)(=O)O)c(S(=O)(=O)O)c1	-0.74% [at 0.29 µM]
COc1ccc(NS(=O)(=O)c2ccc(N)cc2)nn1	-0.686% [at 35.3 µM]
CCCCCCCCCCCCC1CO1 (centres undefined)	0.344%
CC(C)C(=O)c1ccccc1	0.75%
CC(Cl)COP(=O)(OCC(C)Cl)OCC(C)Cl (centres undefined)	-1.2%
CC(C)(CO)[C@@H](O)C(=O)NCCCO	3.89% [at 35.3 µM]
CC(=O)OC(C)c1ccccc1 (centres undefined)	5.96%
C=CCOCC(CO)(COCC=C)COCC=C	1.43% [at 35.3 µM]
Cc1ncc([N+](=O)[O-])n1CC(O)CCl (centres undefined)	9.51% [at 35.3 µM]
CCN(CCO)c1cccc(C)c1	-9.97%
CN=C(NC#N)NCCSCc1csc(N=C(N)N)n1	10.9% [at 35.3 µM]
O=CN1CCOCC1	16.9%
Cc1c(C(C)C)c(=O)n(-c2ccccc2)n1C	9.69% [at 35.3 µM]
CCCCCCCCCCCCCCCCCCN(C)C	2% [at 35.3 µM]
O=C(O)CCNC(=O)c1ccccc1	-0.651% [at 35.3 µM]
COc1ccc(OC)c(NC(=O)CC(C)=O)c1	-0.0595%
CCN(CCC#N)c1ccccc1	4.62%
O=C(O)c1ccccc1C(=O)Nc1ccc(S(=O)(=O)Nc2nccs2)cc1	3.31% [at 35.3 µM]
O=c1[nH]c(=O)c2ccccc2o1	2.75% [at 35.3 µM]
CCC1COC(=O)O1 (centres undefined)	5.16%
C=CCOc1cc(Cl)ccc1C(=O)NCCN(CC)CC	-0.798% [at 35.3 µM]
Cc1cccc(NC(=S)N(C)C)c1	-6%
O=C(COCCOCCOCC(=O)Nc1c(I)cc(I)c(C(=O)O)c1I)Nc1c(I)cc(I)c(C(=O)O)c1I	5.26% [at 35.3 µM]
C=CCOc1c(Br)cc(Br)cc1Br	-1.25%
NC(=O)NC(=O)Cc1ccccc1	-2.09% [at 35.3 µM]
FC(F)(F)/C(=N\OCC1OCCO1)c1ccc(Cl)cc1	22.3%
CCOc1ccc(NC(=O)OC(C)C)cc1OCC	-31%
CC(=O)/C=C/c1ccco1	-5.27%
CCC(=O)OCCC(C)CCC=C(C)C (centres undefined)	14.6%

Tested on: not listed separately
Assay: qHTS assay to identify small molecule agonists of H2AX (AID 1224845; active = well fitted activation curve with a large enough effect in the signal ratio in the repeat runs, not every such curve was filed as active; the % refers to the signal ratio)
Conditions: CHO-K1 phospho-H2AX Ser139 HTRF, 3 h; series mostly up to 154 µM; activation (H2AX phosphorylation): at the top concentration
Summary of the method: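 Phospho-H2AX Ser139 measured by HTRF (ex 320 nm; em 665 and 620 nm) after 24 hr antibody incubation. Compounds, 15 concentrations, 0.76% DMSO, were applied to CHO-K1 cells for 3hr at 37C before lysis.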

Structure (SMILES)	activation (H2AX phosphorylation)
CC(CC(=O)O)CC(C)(C)C (centres undefined)	0.676%
Nc1ccc(/C=C/c2ccc(N)cc2S(=O)(=O)O)c(S(=O)(=O)O)c1	-0.0976% [at 0.582 µM]
COc1ccc(NS(=O)(=O)c2ccc(N)cc2)nn1	0.674% [at 70.9 µM]
CCCCCCCCCCCCC1CO1 (centres undefined)	-3.21%
CC(C)C(=O)c1ccccc1	0.677%
CCCCCCCCCCC	-0.323%
CC(Cl)COP(=O)(OCC(C)Cl)OCC(C)Cl (centres undefined)	-1.51%
CN(C)CCOCCN(C)CCO	0.563%
CC(C)(CO)[C@@H](O)C(=O)NCCCO	1.42% [at 70.9 µM]
CC(=O)OC(C)c1ccccc1 (centres undefined)	-0.62%
C=CCOCC(CO)(COCC=C)COCC=C	-0.915% [at 70.9 µM]
Cc1ncc([N+](=O)[O-])n1CC(O)CCl (centres undefined)	0.0244% [at 70.9 µM]
CCCCC(CC)COC(=O)c1ccccc1 (centres undefined)	0.328%
CCN(CCO)c1cccc(C)c1	2.07%
CN=C(NC#N)NCCSCc1csc(N=C(N)N)n1	-1.98% [at 70.9 µM]
CC1CCC(C(C)(C)S)C(=O)C1 (centres undefined)	-1.93%
O=CN1CCOCC1	-1.22%
CCCCCCCCCCCCCCCCCCN(C)C	3.53% [at 70.9 µM]
O=C(O)CCNC(=O)c1ccccc1	-1.71% [at 70.9 µM]
O=C(CN1CCN(Cc2ccc3c(c2)OCO3)CC1)N1c2ccccc2Sc2ccccc21	-1.38% [at 70.9 µM]
O=C(O)c1ccccc1C(=O)Nc1ccc(S(=O)(=O)Nc2nccs2)cc1	0.0718% [at 70.9 µM]
O=c1[nH]c(=O)c2ccccc2o1	-0.0577% [at 70.9 µM]
CCC1COC(=O)O1 (centres undefined)	1.22%
O=C(COCCOCCOCC(=O)Nc1c(I)cc(I)c(C(=O)O)c1I)Nc1c(I)cc(I)c(C(=O)O)c1I	-0.161% [at 70.9 µM]
C=CCOc1c(Br)cc(Br)cc1Br	1.3%
NC(=O)NC(=O)Cc1ccccc1	2.12% [at 70.9 µM]
FC(F)(F)/C(=N\OCC1OCCO1)c1ccc(Cl)cc1	1.14%
CC(=O)/C=C/c1ccco1	-2.58%
CCCCCCCCC(=O)OCC	0.769%
CCCCCCCCCCCCCCCCI	0.0964% [at 31.6 µM]
